phage Ecoli inh – growth loss of phage-infected E. coli, primary screen, RecBCD inhibitor project, absorbance, with phage, HTS. inhibition, % at 11.9 µM. hit rate 0.26% among 360,000. AID 651602, 2012; in the data active means inhibition above about 11%
AddAB inh – growth inhibition of E. coli expressing H. pylori AddAB, primary screen, AddAB inhibitor project, absorbance. inhibition, % at 11.9 µM. hit rate 0.29% among 330,000; in the data active means inhibition above about 12%;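 further: 0% = vehicle wells of infected cells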
E coli growth-1 – E. coli V3065 growth inhibition, primary screen, counter-screen for AddAB inhibitor project, absorbance, OD600; AID 449728, 2010; inhibition, % at 11.9 µM; hit rate 0.27% among 330,000; 18 h;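 active means inhibition above the campaign's mean inhibition across all tested compounds plus 3 SD, cut at about 9.9% in these data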;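 further: uninfected addAB+ strain grown without phage in ampicillin broth; 0% = DMSO wells and 100% = ciprofloxacin 0.95 µg/ml wells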
Tat transport – E. coli Tat export inhibitors, primary screen, MC4100, TorA-mCherry reporter, fluorescence, single point. inhibition, % at 10 µM. hit rate 0.036% among 340,000. AID 488895, 2010;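 active means mean replicate inhibition at least 50% and at least half of replicates individually reaching 50%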;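 further: exported cargo escapes ClpAP degradation while cytoplasmic cargo is degraded and loses fluorescence; 0% = median of neutral control wells and 100% = median of NaSCN control wells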
E coli growth-2 – E. coli growth inhibition, primary screen, OD600; Escherichia coli growth, 23 h; stronger effect = lower value; OD600 absorbance (test concentration not listed); hit rate 0.21% among 330,000; AID 1053175, 2014;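 active means OD600 absorbance below the run mean of sample wells minus 3.6 SD, in any replicate, cut at about 0.56 in these data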
AddAB conf – growth loss of phage-infected E. coli expressing H. pylori AddAB, confirmation, AddAB inhibitor project, absorbance, E. coli V3065, T4 phage, triplicate; shares compounds with AddAB inh; inhibition, % at 11.9 µM; hit rate 64% among 880; AID 488942, 2010; OD; T4 phage with gene 2 nonsense mutations;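 active means mean inhibition above a set limit taken from the earlier primary screen, cut at about 13% in these data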;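 further: higher means less bacterial growth since AddAB block lets phage replicate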
RecBCD counter – growth loss of RecBCD+ E. coli with mutant T4 phage, counter-screen for AddAB inhibitor project, absorbance, V66 E. coli | shares compounds with AddAB inh | OD growth | inhibition, % at 11.9 µM | hit rate 73% among 880;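 active means mean inhibition above the mean of solvent-only control wells plus 3 SD, cut at about 4% in these data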;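 further: optical density read after an 18 h incubation at 37 °C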
Bact viability – bacterial viability inhibition counter-screen, confirmation, counter-screen for AddAB inhibitor project, absorbance. shares compounds with AddAB inh. absorbance (AddAB counterscreen). inhibition, % at 11.9 µM. hit rate 35% among 880. AID 488956, 2010; in the data active means inhibition above about 25%
RecBCD conf – growth loss of phage-infected RecBCD+ E. coli, confirmation, RecBCD inhibitor project, absorbance, E. coli V66, T4 gene 2 phage; hit rate 45% among 890; AID 651982, 2013; E. coli V66 + T4 2- phage, growth OD; inhibition, % at 11.9 µM; shares compounds with phage Ecoli inh;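 active means mean inhibition over triplicates exceeding the hit threshold derived in the original primary screen, cut at about 11% in these data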
Ecoli viability – E. coli viability inhibition, counter-screen for RecBCD inhibitor project, absorbance, high throughput; shares compounds with phage Ecoli inh; hit rate 29% among 890; inhibition, % at 11.9 µM; absorbance (OD) growth; in the data active means inhibition above about 20%;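 further: E. coli strain V66 grown with compound alone and no phage infection; 0% = bacteria with DMSO vehicle only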
AddAB phage OD – growth loss of phage-infected AddAB-carrying E. coli, confirmation, counter-screen for RecBCD inhibitor project, absorbance, E. coli V3065, T4 phage | shares compounds with phage Ecoli inh | E. coli expressing H. pylori AddAB + T4 phage, OD growth; gene 2 mutant T4, recBCD-deleted host | hit rate 45% among 890 | AID 651984, 2013 | inhibition, % at 11.9 µM;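 active means mean inhibition above the solvent-only control wells' mean plus 3 SD, cut at about 22% in these data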;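 further: higher means less bacterial growth from phage killing when AddAB is blocked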
Active calls of the source: *; . = no result given; ! = repeats disagree. Rows were chosen to be rich in hits. Some 0.5% of all compounds tested hit in one or more screens of this group.

SMILES	phage Ecoli inh	AddAB inh	E coli growth-1	Tat transport	E coli growth-2	RecBCD conf	Ecoli viability	AddAB phage OD	others
CN1C(=O)NC(=O)/C(=C/c2ccc([N+](=O)[O-])o2)C1=O	2.2	3.3	1.6	.	0.296*	.	.	.
COc1cc2c(cc1O)C1Cc3ccc(OC)c(O)c3CN1CC2 (configuration not stated)	.	.	.	.	0.697	.	.	.
CN(C)C1(c2nnnn2-c2ccc(Cl)cc2)CCCCC1	2.7	10.4	0.5	-2.4	.	.	.	.
CN(C)C1C(=O)C(C(N)=O)=C(O)C2(O)C(=O)C3=C(O)c4c(O)cccc4C(C)(O)C3CC12 (configuration not stated)	.	85.1*	94.1*	146.9*	.	.	.	.	AddAB conf=93.7*;RecBCD counter=93.0*;Bact viability=92.1*
Oc1cc(Cl)c(Cl)c(Cl)c1Cl	13.4*	.	.	-9.2	.	13.9*	18.8	17.4
COc1cc(C=Nn2cnnc2)ccc1OC(=O)N(C)C	.	.	.	.	0.662	.	.	.
Fc1ccc(CNC2CN3CCC2CC3)cc1 (configuration not stated)	12.8*	-0.6	-0.9	-12.1	0.693	-4.8	-3.7	0.8
O=[N+]([O-])c1ccc(N2CCOCC2)c2cccnc12	3.9	2.2	1.8	-2.1	0.694	.	.	.
O=c1[nH]c(=O)n(-c2cccc3ccccc23)c(O)c1C=NN1CCCCC1c1cccnc1 (configuration not stated)	.	.	.	.	0.659	.	.	.
COc1cccc2c1OC1C(=O)CCC3CN(C)CCC231 (configuration not stated)	.	.	.	.	0.658	.	.	.
Oc1cc(Cl)ccc1Oc1ccc(Cl)cc1Cl	97.0*	96.6*	97.7*	137.3*	0.046*	98.8*	100.1*	99.0*
COCCNC(=O)Cn1cc(C(=O)c2ccccc2F)c2ccccc21	43.6*	-2.2	-1.3	-0.8	0.648	-1.7	-2.1	-3.0
CN(C)[C@@H]1C(=O)C(C(N)=O)=C(O)[C@@]2(O)C(=O)C3=C(O)c4c(O)cccc4[C@@](C)(O)C3[C@H](O)C12 (some centres not stated)	97.8*	0.4	-0.2	149.8*!	.	101.1*	102.4*	102.4*
COC[C@]12CN(C)C3C4[C@H](OC)C1C3([C@@H](OC)C[C@H]2O)[C@@H]1C[C@@]2(O)[C@H](OC(=O)c3ccccc3)[C@@H]1[C@]4(OC(C)=O)[C@@H](O)[C@@H]2OC	.	.	.	.	0.719	.	.	.
COC1C(OC(=O)c2ccc(C)[nH]2)C(O)C(Oc2ccc3c(O)c(NC(=O)c4ccc(O)c(CC=C(C)C)c4)c(=O)oc3c2Cl)OC1(C)C (configuration not stated)	8.5	3.4	-1.3	-23.5	0.052*	.	.	.
CC(Cc1ccccc1)NC(=O)CCCCC(=O)NC(C)Cc1ccccc1 (configuration not stated)	13.9*	0.0	0.4	1.4	.	-3.2	-2.4	-2.2
COC(=O)C1=C(c2ccccc2)CC2CCC1N2C(=O)N1CCC(O)CC1 (configuration not stated)	.	.	.	.	0.696	.	.	.
